65 compounds from PubChem BioAssay AID1578 (Sanford-Burnham Center for Chemical Genomics, 2009) can be followed below.

Screen size: about 290,000 compounds; about 3,000 (1%) were called active. For the sample, actives were picked, then their nearest neighbours and some compounds at random. Values without a mark were called inactive. Cut-off read from the data, not from the text of the source: active = inhibition mostly above about 36% (no sharp cut-off); inactive = mostly below about 34%.

For orientation: inhibition means the relative decrease from the control value, in per cent.

The nature of the assay: inhibition of NOD1-driven NF-kB reporter – cell-based, luminescence, uHTS, primary screen (AID 1578).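 Note: HEK-293T reporter cells stimulated with the NOD1 agonist gamma-tri-DAP.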 To be noted: NOD1-driven NF-kB luciferase reporter cells, at 4 µM, stronger effect = higher value. For orientation: In a reporter assay the amount or activity of a reporter protein is the signal.
For `COc1ccc(/C(O)=C/c2nc3ccccc3n(-c3ccccc3)c2=O)cc1`, the inhibition was -72.6%.

Consider `O=C(NCc1cccnc1)C1CCCN(S(=O)(=O)c2cccc3nsnc23)C1` (stereo not given), for which the inhibition was -7.8%.

Consider `Fc1cccc(/C=N/Nc2ccc3ccccc3n2)c1`, for which the inhibition is 2.4%.

For the compound `Cc1sc2ncn(CC(=O)NCC(=O)N(C)Cc3ccccc3)c(=O)c2c1C`, the inhibition was -12.2%.

As for `Cc1nc2ncnn2c(N2CCN(C(=O)c3cccc(F)c3)CC2)c1Cc1ccccc1`, the inhibition is -1.9%.

In the case of `O=C(NCCOc1ccccc1)C1CCC(=O)N(CCCN2CCOCC2)C1` (stereo not given), the inhibition was -28.6%.

Take `Cc1cc(C)cc(C(=O)NCC(=O)NCc2ccc(S(N)(=O)=O)cc2)c1`: the inhibition is -5.1%.

Regarding `COc1ccc(OC)c(-c2cc(C3CCN(c4cc(Cl)nc(N)n4)CC3)[nH]n2)c1`, the inhibition is 56.3% (active).

On to `Cc1ccc(Cn2ccnc2SCC(=O)NC2CCCC2)cc1`, for which the inhibition was 51.4% (active).

On to `Cc1cc(C(F)(F)F)c(C#N)c(SCC(=O)Nc2nc3cc(Br)ccc3s2)n1`, for which the inhibition is 67.4% (active).

For `CCCCN(C)C1CCN(C(=S)Nc2ccc(OC)cc2)CC1`, the inhibition was -31.8%.

Regarding `COc1ccc(CN(C)S(=O)(=O)c2nnc(NC(=O)c3cccc(F)c3)s2)cc1OC`, the inhibition is 4.4%.

With `COc1ccccc1N1CCN(C(=O)CN2C(=O)C3CCCCC3C2=O)CC1` (stereo not given), the inhibition is -30.6%.

In the case of `CC1CCCN(c2ccc3nc4ccccc4c(=O)n3n2)C1` (stereo not given), the inhibition was 28.3%.

On to `O=C(Cn1nnc2ccccc21)N/N=C\c1cccs1`, for which the inhibition is -35.5%.

As to `CCn1c(C)nc2cc(-c3nc4n(n3)Cc3ccccc3-4)ccc21`, the inhibition is 94% (active).

Turning to `Oc1cccc(/C=N\Nc2nncc(-c3ccccc3)n2)c1`, the inhibition was -8.4%.

As for `CN(C)c1nc(/C=C(\C#N)C(N)=O)c(Cl)n1-c1ccc(F)cc1`, the inhibition is -6.6%.

Turning to `CCN(CC)CCOC(=O)c1ccc(NC(=O)c2ccc(Cl)c(S(=O)(=O)N3CCCCCC3)c2)cc1`, the inhibition is 13.1%.

For `COc1cc(-c2cc(C(=O)Nc3cccc(C(C)=O)c3)c3ccccc3n2)cc(OC)c1OC`, the inhibition is 63.6% (active).

For the compound `CCC1Oc2ccc(C)cc2N(CC(=O)N(Cc2ccncc2)Cc2ccco2)C1=O` (stereo not given), the inhibition was -36.7%.

On to `CCCN(CCC)C(=S)NC(=O)c1ccc(-c2ccccc2)cc1`, for which the inhibition is 52.6% (active).

`O=c1cc(C(F)(F)F)oc2c1ccc1ccccc12`: the inhibition is -3.4%.

Regarding `Cc1nnc(SCC(=O)NNC(=O)c2ccc(Br)cc2)n1C`, the inhibition is -33.3%.

On to `COc1ccc(NC2CCCN(C(=O)CN3C(=O)c4ccccc4C3=O)C2)cc1OC` (stereo not given), for which the inhibition was -24.8%.

As to `C=CCn1c(COc2ccccc2-c2ccccc2)nnc1SCC(=O)NC(=O)NCc1ccco1`, the inhibition was -0.2%.

With `CC(C)n1c(CN(C)c2ccccc2)nc2ccccc21`, the inhibition is -18.1%.

On to `COC(=O)CN1C(=S)N(c2ccc(Cl)cc2)C(=O)C1CC(=O)Nc1ccccc1` (stereo not given), for which the inhibition was -29.4%.

For the compound `COc1cccc(/C=N/Nc2ccccc2C(=O)O)c1O`, the inhibition was -5.1%.

For `CC(C)(C)S(=O)(=O)/C(C#N)=N/Nc1ccc(C#N)cc1`, the inhibition is -38.5%.

Turning to `Cc1cc(Cl)ccc1OCC(=O)Nc1ccncc1`, the inhibition is 23.8%.

In the case of `O=C(/C=C/c1ccc(F)cc1)NC(=S)Nc1ccccc1C(=O)NC1CCCCC1`, the inhibition is 12.3%.

With `O=C(NCCSc1ccc(Br)cc1)c1ccc2nc[nH]c2c1`, the inhibition is -38.2%.

In the case of `Cc1ccc(O)c(C(=O)c2cc(C#N)c(=O)n(C(C)c3ccccc3)c2)c1` (stereo not given), the inhibition is -4.6%.

With `O=c1c2ccccc2ncn1-c1ccc2c(c1)OCCO2`, the inhibition is 26.3%.

On to `COc1ccc(OC)c(NC(=O)C2CCN(c3ncccn3)CC2)c1`, for which the inhibition was -1.7%.

As for `Cc1cc(C)c2sc(N(CCN(C)C)C(=O)c3ccc4ccccc4c3)nc2c1`, the inhibition was -10.4%.

In the case of `Cc1cc(C(=O)COC(=O)c2ccc(Br)o2)c(C)n1Cc1ccco1`, the inhibition was -24.2%.

Turning to `CC12CCC(=O)N1C(C(=O)Nc1nnc(SCc3ccccc3F)s1)CS2` (stereo not given), the inhibition was -32.1%.

Turning to `CCOC(=O)N1CCC(NCCNC(=O)c2ccccc2Cl)CC1`, the inhibition was 9.8%.

`Nc1nc(-c2ccccc2)c(N=Nc2cccnc2)s1`: the inhibition is 69.6% (active).

On to `CC(C)(C)OC(=O)Nc1ncnc2c1ncn2C1OC(CO)C2OC(C)(C)OC21` (stereo not given), for which the inhibition is 1.4%.

As to `Cc1ccc(C)c(N2CCN(C(=O)c3ccc4nc(-c5ccco5)c(-c5ccco5)nc4c3)CC2)c1`, the inhibition is -1.9%.

On to `O=C(COc1ccc(Cl)cc1Cl)NNC(=S)NC(=O)c1ccco1`, for which the inhibition is -10.8%.

On to `Cc1ccc(C(=O)NC(C(=O)Nc2ccccc2)c2ccccc2)cc1` (stereo not given), for which the inhibition is -3.5%.

Consider `CC(=O)N1[C@H](Cc2ccccc2)C=C[C@]1(C)C(=O)NCc1ccccn1`, for which the inhibition was -2.7%.

On to `Cc1c(NC(=O)C(C#N)=C2CCCCC2)c(=O)n(-c2ccccc2)n1C`, for which the inhibition is -3.8%.

Take `CC(C)CCOc1ccc(Cl)cc1CN1CCOCC1`: the inhibition was -26.5%.

As for `Cc1cccc(NC(=O)CSC2=NN3CCCC(=O)N=C3S2)c1C`, the inhibition was 7.2%.

For `CCN1/C(=C\C(C)=O)Sc2ccc(OC)cc21`, the inhibition is 16.9%.

Turning to `COc1ccc(N2CCN(S(=O)(=O)c3ccc4c(c3)NC(=O)C(C)C(=O)N4)CC2)cc1` (stereo not given), the inhibition was -0.5%.

Regarding `CSc1ccc(/C=N/NC(=O)CNc2ccc3ccccc3c2)cc1`, the inhibition is -16.8%.

Turning to `O=C(NC1CCCCC1)c1ccc(S(=O)(=O)c2ccccc2)cc1`, the inhibition was 18%.

As for `CC(=O)N1c2ccc(S(=O)(=O)N3CCC(C(=O)Nc4ccccn4)CC3)cc2CC1C` (stereo not given), the inhibition was -41.4%.

Take `CCCN(CC(=O)Nc1ccc(NC(C)=O)cc1)CC(=O)Nc1ccc(F)c(F)c1F`: the inhibition is -20.3%.

As to `CCn1c(O)c(N=NC(=O)c2cccs2)c2ccccc21`, the inhibition was -38.2%.

With `CC(/C=C/c1ccccc1)=N\NC(=O)c1ccncc1`, the inhibition was 0.4%.

Regarding `CCOC(=O)Cc1c(C)nc2c(-c3cccc(Br)c3)c[nH]n2c1=O`, the inhibition was 69.7% (active).

With `CS(=O)(=O)n1nc(-c2ccccc2)nc1NCc1ccco1`, the inhibition was 57.3% (active).

In the case of `CCN(CC)C(=S)SSC(=S)N(CC)CC`, the inhibition is 91.1% (active).

Turning to `O=C(NNC(=O)c1ccccc1OCc1ccccc1Cl)c1csc(N2CCOCC2)n1`, the inhibition is 96.3% (active).

With `Cc1ccc(C)c(C(=O)CN2C(=O)c3ccccc3S2(=O)=O)c1`, the inhibition is 9.1%.

On to `COCCn1c(C)cc(/C=C2/NC(=O)N(c3ccc(Cl)cc3)C2=O)c1C`, for which the inhibition was -49.9%.

Regarding `N=c1ccn(Cc2ccc(Cl)c(Cl)c2)cc1`, the inhibition is 79.2% (active).

Take `COc1cccc(NC(=O)CSc2ccc3nnc(-c4ccncc4)n3n2)c1`: the inhibition is 10.7%.
